A number with no mark means an inactive call.
The molecules below were run on Caenorhabditis elegans L1 (N2) (assay: survival and reproduction score of C. elegans L1 (0: 0-10 living worms, 1: 11-20, 2: 21-50, 3: >50, 4: overgrown) (score 0-4); higher = more worms, less nematicidal, active = 1 or less; extreme values may be limits of the assay). Conditions: 60 µM; 6 days; temperature: 20 °C.
How it was run: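 In liquid NGM with E. coli HB101, approximately 20 synchronized C. elegans N2 L1s per 96-well well were exposed to compound at 60 µM final (0.6% v/v DMSO) for 6 days at 20 °C with shaking at 200 rpm in sealed plates. Survival and reproduction were judged under a dissection microscope as an ordinal rating of living worms per well. Ratings went from 0 (0–10 worms) to 4 (overgrown, starved) and were averaged over two biological replicates.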

Structure (SMILES)	survival and reproduction score
COc1cccc(-c2noc(-c3ccc(C)cc3Cl)n2)c1	4
Cc1ccc(-c2nc(-c3ccccc3Cl)no2)cc1	4
COc1ccccc1NC(=O)CSc1nnc(-c2cccc3ccccc23)o1	4
COc1cccc(-c2noc(COc3ccccc3Cl)n2)c1	4
Cc1cccc(-c2noc(-c3ccccc3Br)n2)c1	3.5
Cc1c(C)n(C(=O)CSc2nnc(-c3ccccc3)o2)c2ccccc12	4
Cc1ccc(-c2noc(-c3ccc(Br)o3)n2)s1	0 (active)
COc1ccc(C(=O)CSc2nnc(-c3cccc4ccccc34)o2)cc1	4
Cc1cnnn1-c1ccc(-c2nc(-c3ccc(Cl)cc3)no2)cc1	4
Cc1ccc(NC(=O)CSc2nnc(-c3ccccc3)o2)cc1C	4
COc1ccc(-c2nnc(SCC(=O)OCc3ccccc3)o2)cc1	4
CC(=O)c1cccc(NC(=O)CSc2nnc(-c3ccccc3)o2)c1	4
FC(F)(F)c1ccc(-c2noc(-c3ccccc3Cl)n2)cc1	4
COc1ccccc1OCc1nc(-c2cccc(C)c2)no1	4
COc1nc(C)ccc1-c1noc(-c2ccc(C(C)(C)C)cc2)n1	4
Clc1cccc(OCc2nc(-c3ccncc3)no2)c1	3.5
Cc1ccc(-c2nnc(SCC(=O)Nc3c(C)cc(C)cc3C)o2)cc1	4
Cc1cccc(NC(=O)CSc2nnc(-c3ccncc3)o2)c1C	4
COc1ccc(C(=O)CSc2nnc(-c3cccc(Br)c3)o2)cc1	4
CCOc1cc(-c2nc(-c3cc4ccccc4nc3OC)no2)cc(OCC)c1OCC	4

Structure (SMILES)	survival and reproduction score
Cc1ncc2c(c1-c1noc(-c3ccccc3)n1)CCC2	4
Brc1ccc(-c2noc(COc3ccccc3)n2)cc1	4
COc1cccc(-c2noc(-c3cccc(F)c3)n2)c1	4
O=C(CSc1nnc(-c2ccccc2)o1)OCc1ccccc1	4
Cc1cc(OCc2nc(-c3cccnc3)no2)c(C)cc1Br	4
O=C(CSc1nnc(-c2ccccc2Cl)o1)NCc1ccccc1	4
O=C(CSc1nnc(-c2ccco2)o1)Nc1ccccc1F	4
COc1ccc(-c2noc(COc3ccc(Br)c(C)c3)n2)cc1	4
CCc1ccc(NC(=O)CSc2nnc(-c3ccc(Cl)cc3Cl)o2)cc1	4
O=C(Nc1ccccc1-c1nc(-c2cccnc2)no1)c1cccs1	4
Cc1ccc(-c2noc(COc3ccccc3Cl)n2)cc1	4
COc1ccc(-c2nnc(SCC(=O)Nc3ccc(Cl)cc3C)o2)cc1	4
O=C(Nc1ccc(-c2noc(-c3ccc(Cl)cc3)n2)cc1)c1ccco1	0 (active)
COc1cccc(-c2noc(-c3ccc(C)cc3)n2)c1	0 (active)
COc1cccc(-c2nc(-c3ccc(Br)cc3)no2)c1	0 (active)
Cc1nc(CSc2nnc(-c3ccccc3)o2)cs1	4
CCOc1cc(-c2nc(-c3cccnc3)no2)cc(OCC)c1OCC	4
COc1ccc(-c2noc(COc3ccccc3Cl)n2)cc1	4
Cc1ccccc1OCc1nc(-c2ccc(NC(=O)c3ccc(Br)o3)cc2)no1	4
